Bioassay records from PubChem BioAssay.
U2OS ROS induce = ROS inducers in U2OS cancer cells, primary screen, cell-based, H2DCF-DA fluorescence | U2OS ROS induction | 46,000 compounds, 2% hits | AID 624156, 2012 | ROS induction (% of piperlongumine), % at 10 µM; in the data active = ROS induction above about 79%, passing the limit was not always enough; inconclusive = no clear call, values can overlap the other calls
NOMO-1 viab = NOMO-1 AML cell viability reduction, primary screen, STK33 inhibitor project, CellTiter-Glo luminescence; NOMO-1 AML viability, 72 h; inhibition, % (concentration not given with the values); 37,000 compounds, 7.5% hits; AID 2330, 2010; in the data active = inhibition above about 80%; inconclusive = no clear call, values can overlap the other calls
Of the large screens only hits and unclear results are named; the others gave an inactive call. Many of the other results were omitted from the sample, so hits are more common in it than they were.

O=C(Cn1cc(C(=O)c2ccccc2)c2ccccc21)NCC1CCCO1 (stereo not given)	none
CCN(CC)P1(=O)OC(C)(C)CC1(C)O (stereo not given)	none
Cc1c(O)c(C(=O)O)c(O)c2c1[C@H](C)[C@@H](C)OC2=O	none
COc1ccc2c(c1OC)CN1CCc3cc4c(cc3C1C2)OCO4 (stereo not given)	none
COc1ccc(OC(=O)N(C)C[C@H]2OCc3cnnn3CCCC(=O)N([C@@H](C)CO)C[C@@H]2C)cc1	none (no result: NOMO-1 viab)
CO/C1=C/C(C)=C/[C@@H](C)[C@@H](O)[C@@H](C)C/C(C)=C/C=C\[C@H](OC)[C@@H]([C@@H](C)[C@@H](O)[C@H](C)[C@@]2(O)C[C@@H](O)[C@H](C)[C@@H](C(C)C)O2)OC1=O	NOMO-1 viab 142
CCC1C2CC[N+]3([O-])CCC4(C(=C2C(=O)OC)Nc2c(OC)cccc24)C13 (stereo not given)	none
C[C@@H]1O[C@@H](O[C@H]2C[C@@H](O)[C@]3(CO)C4C(CC[C@]3(O)C2)[C@@]2(O)CC[C@H](C3=CC(=O)OC3)[C@@]2(C)C[C@H]4O)[C@H](O)[C@H](O)[C@H]1O (stereo not given in full)	NOMO-1 viab 107
CO[C@H]1[C@@H](O)[C@@H](C)O[C@@H](O[C@@H]2C=C3C(OC(C)=O)CC4(O)C(CC[C@]5(C)[C@@H](C6=CC(=O)OC6)CC[C@]45O)[C@@]3(C)CC2)[C@@H]1O (stereo not given in full)	NOMO-1 viab 122
C[C@H]1O[C@@H](O[C@H]2[C@@H](O)C[C@H](O[C@H]3[C@@H](O)C[C@H](O[C@H]4CC[C@]5(C)C6CC[C@]7(C)[C@@H](C8=CC(=O)OC8)CC[C@]7(O)C6CC[C@@H]5C4)O[C@@H]3C)O[C@@H]2C)C[C@H](O)[C@@H]1O (stereo not given in full)	NOMO-1 viab 111
CCOC(=O)c1c(NC(=O)C2C(C)(C)C2(C)C)sc2c1CCC2	none
c1ccc(C2N3CCCN2CC3)cc1 (stereo not given)	none (no result: NOMO-1 viab)
CC12CC[C@H]3C(CCC4(O)CC(O)CCC34O)C1(O)CCC2C1=CC(=O)OC1 (stereo not given in full)	none
C[C@H]1O[C@@H](O[C@H]2CC[C@]3(CO)C4CC[C@]5(C)[C@@H](C6=CC(=O)OC6)CC[C@]5(O)C4CC[C@H]3C2)[C@H](O)[C@H](O)[C@@H]1O (stereo not given in full)	none (no result: NOMO-1 viab)
CCN1C[C@]2(COC)CC[C@H](O)[C@]34C1[C@H](C[C@H]23)[C@@]1(O)C[C@H](OC)[C@H]2C[C@@H]4[C@@H]1[C@H]2OC(C)=O	none
O=c1c2ccccc2nc(CSc2ccccn2)n1-c1cccc(C(F)(F)F)c1	none
C=C(C)[C@@H]1[C@H]2OC(=O)[C@@H]1[C@]1(O)C[C@H]3O[C@]34C(=O)O[C@H]2[C@]14C	none
Cc1ccc(NC(=O)c2cc(C)n(C(C)(C)C)n2)cc1	none
CC1OC(O[C@H]2C[C@@H](O)[C@]3(CO)[C@H]4[C@H](O)C[C@]5(C)[C@@H](C6=CC(=O)OC6)CC[C@]5(O)[C@@H]4CC[C@]3(O)C2)C(O)C(O)C1O (stereo not given in full)	NOMO-1 viab 98
O=C(O)C1C2CCC(O2)C1C(=O)NCCc1ccccc1 (stereo not given)	none
CC1=CC(=O)C2=C(C)C[C@H](O)[C@@H]3[C@H](OC(=O)[C@H]3C)[C@H]12	none
C[C@]12CC[C@H](O)C[C@H]1CC[C@@H]1[C@@H]2C[C@@H](O)[C@]2(C)[C@@H](C3=CC(=O)OC3)CC[C@]12O	NOMO-1 viab 98
COC1CC(O[C@H]2CC[C@@]3(C)C(CCC4C3CC[C@]3(C)C(C5=CC(=O)OC5)CCC43O)C2)OC(C)C1OC1OC(COC2OC(CO)C(O)C(O)C2O)C(O)C(O)C1O (stereo not given in full)	NOMO-1 viab 119
COC(=O)CC1(CC(=O)OC)C(=O)N(C)C(=O)N(C)C1=O	none
Cc1ccc(-n2c(CNCc3cccnc3)nc3ccccc3c2=O)cc1	none
CC(=O)OCC(=O)[C@H]1CC[C@H]2[C@@H]3CC[C@H]4C[C@H](O)CC[C@]4(C)[C@H]3C(=O)C[C@]12C	none
C[C@]12CC[C@H](O)C[C@H]1CC[C@@H]1[C@@H]2CC[C@]2(C)[C@@H](C3=CC(=O)OC3)CC[C@]12O	NOMO-1 viab 120
C[C@H]1O[C@@H](O[C@H]2C[C@@H](O)[C@]3(CO)C4C(CC[C@]3(O)C2)[C@@]2(O)CC[C@H](C3=CC(=O)OC3)[C@@]2(C)C[C@H]4O)[C@@H](O)[C@@H](O)[C@H]1O (stereo not given in full)	NOMO-1 viab 121
O=C(c1noc2c1COc1ccccc1-2)N1CCC2(CC1)OCCO2	none (no result: NOMO-1 viab)
COC(=O)[C@@]12C(=O)C(C)C(=O)[C@]1(C)C(C)=C[C@H]1[C@]3(C=O)CC[C@H](OC(C)=O)C(C)(C)[C@H]3CC[C@@]12C (stereo not given in full)	none (no result: NOMO-1 viab)
COC1CC(OC2CCC3(C)C(CCC4(O)C3CC(OC(=O)c3ccccc3)C3(C)C(O)(C(C)=O)CCC43O)C2)OC(C)C1OC1CC(OC)C(OC2OC(C)C(O)C(OC)C2O)C(C)O1 (stereo not given)	none
CO[C@H]1[C@@H](O)[C@@H](C)O[C@@H](OC2CCC3(C)C(CC[C@@H]4[C@@H]3CCC3(C)C(C5=CC(=O)OC5)C(O)CC43O)C2)[C@@H]1O (stereo not given in full)	NOMO-1 viab 121
CCOc1ccc(C(Nc2ccccc2)P2(=S)OCCCO2)cc1 (stereo not given)	none (no result: NOMO-1 viab)
C[C@@]12C[C@@H](c3ccoc3)OC(=O)C1CC[C@]1(C)[C@H]2[C@H]2C=C[C@]1(O)C(=O)O2 (stereo not given in full)	none
CC(=O)OC1CCC2(C)C(CC[C@@H]3[C@@H]2CCC2(C)C(C4=CC(=O)OC4)CCC32O)C1 (stereo not given in full)	NOMO-1 viab 109
CCC(O)CC1CCCC(CC(O)c2ccccc2)N1C (stereo not given)	none
CCC1CN2CCC3(C(=O)Nc4cccc(O)c43)C2CC1/C(=C/OC)C(=O)OC (stereo not given)	none
Cc1cccc(C)c1NC1=NCCS1	none (no result: NOMO-1 viab)
c1cncc(C2Nc3ccccc3-n3cccc32)c1 (stereo not given)	none
COc1ccccc1CN1CCN(Cc2ccccc2)CC1	none (no result: NOMO-1 viab)
CC(=O)O[C@H]1CC[C@]2(C=O)[C@H]3CC[C@]4(C)[C@@H](C5=CC(=O)OC5)CC[C@]4(O)[C@@H]3CC[C@]2(O)C1	U2OS ROS induce inconclusive, NOMO-1 viab 124
CCC1(C)CC(=O)NC(=O)C1	none
CC(=O)NC1C(OC2OC(CC(O)C3OC(n4ccc(=O)[nH]c4=O)C(O)C3O)C(O)C(O)C2NC(=O)/C=C/CCCCCCCCCC(C)C)OC(CO)C(O)C1O (stereo not given)	NOMO-1 viab 108
Cc1ccccc1OCCCn1cc(C(=O)C2CC2)c2ccccc21	none (no result: NOMO-1 viab)
CN1CCc2nc3sc(C(=O)C(C)(C)C)c(N)c3cc2C1	NOMO-1 viab 122
COc1ccc(CCNCc2cc(Cl)cc(Cl)c2OC)cc1OC	none
COc1ccc2c(c[n+](C)c3c4cc5c(cc4ccc23)OCO5)c1OC	NOMO-1 viab 142
